Bioassay records: PubChem, several laboratories
In the library only some 3.1% were active in any assay of this set; here they are far more common.
CSC inhib: cancer stem cell viability inhibitors, primary screen, luminescence; 1.1% of 300,000 active; inhibition, % at 7.5 µM; cancer stem cell-like cells viability; in the data active means inhibition above about 75%; tested in HMLE shEcad cells
PP5 inh: PP5 phosphatase inhibitors, primary screen, biochemical, fluorescence | purified PP5c, OMFP substrate fluorescence | inhibition, % at 6.7 µM | 0.18% of 320,000 active;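 active means inhibition above the campaign's mean inhibition across all tested compounds plus 3 SD, cut at about 9.5% in these data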
Target sequence (P53041 whole entry, looked up): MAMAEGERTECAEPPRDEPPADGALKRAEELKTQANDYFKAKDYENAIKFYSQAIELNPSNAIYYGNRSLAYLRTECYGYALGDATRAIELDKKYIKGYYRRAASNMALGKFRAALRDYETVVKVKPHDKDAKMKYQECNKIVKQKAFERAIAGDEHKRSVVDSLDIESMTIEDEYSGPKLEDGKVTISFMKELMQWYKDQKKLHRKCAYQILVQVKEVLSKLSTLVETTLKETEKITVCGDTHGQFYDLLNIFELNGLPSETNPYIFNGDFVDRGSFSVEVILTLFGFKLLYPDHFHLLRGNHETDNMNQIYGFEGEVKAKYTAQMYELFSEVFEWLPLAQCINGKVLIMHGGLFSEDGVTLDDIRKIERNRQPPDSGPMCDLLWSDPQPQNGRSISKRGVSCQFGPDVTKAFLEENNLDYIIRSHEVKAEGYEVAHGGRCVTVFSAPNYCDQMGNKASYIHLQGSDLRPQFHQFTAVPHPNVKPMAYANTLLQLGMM
Beta apoptosis: inhibitors of cytokine-induced beta cell apoptosis, primary screen, luminescence; INS-1E cytokine-induced death, ATP luminescence, 48 h; percent of positive-control rescue, neutral wells zero; protection from apoptosis, % (test concentration not listed); 0.8% of 300,000 active; AID 435005, 2010;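 active means Every replicate reaches about 75%, or at least half do and their mean reaches it too, limit read from the data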;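 further: higher means more ATP so stronger rescue from cytokine killing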
PP1 inh: PP1-alpha phosphatase inhibitors, primary screen, counter-screen for PP5 inhibitor project, biochemical, fluorescence, OMFP substrate, single point; Serine/threonine-protein phosphatase PP1-alpha catalytic subunit (Homo sapiens), P62136; purified PP1alpha; inhibition, % at 6.7 µM; 0.9% of 320,000 active;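 active means inhibition above the mean inhibition of all tested compounds plus 3 SD, computed separately for each screening campaign, cut at about 15% in these data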
SKKanGAS inh: S. pyogenes SKKanGAS growth inhibitors in kanamycin, primary screen, streptokinase expression inhibitor project, SKKanGAS strain, BacTiter-Glo luminescence. AID 1662, 2009. 6 h. inhibition, % at 7.5 µM. 1.3% of 300,000 active;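 active means mean replicate score, as percent of positive control median, at least 50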;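 further: strain carries kanamycin resistance gene driven by streptokinase promoter and grows in 40 µg/ml kanamycin; loss of luminescence reflects streptokinase promoter inhibition or plain growth inhibition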
A number is an active result; - = inactive; . = not tested or not shown.

SMILES	CSC inhib	PP5 inh	Beta apoptosis	PP1 inh	SKKanGAS inh
COc1cc(/C=C2\CCn3c2nc2cc(C(=O)O)ccc2c3=O)ccc1OC(F)F	-	-	-	-	-
O=C(Nc1ncc(S(=O)(=O)c2ccc([N+](=O)[O-])cc2)s1)c1cccc2ccccc12	112	-	-	-	-
CC(=O)N(C)C1=C(N2CCOCC2)C(=O)c2ccccc2C1=O	.	-	125.2	-	-
Cc1ccc(Cn2c(Cc3ccccc3)nc3ccccc32)cc1	-	-	-	-	69
CC1CN(CC(=O)NN=C(c2ccccc2)c2ccccc2)CC(C)O1 (stereo not given)	-	-	-	-	-
COC(=O)c1cc(-c2ccc(Br)cc2)c2c(=O)n(C)c(=O)n(C)c2n1	-	-	-	-	52
Cc1cccc(Nc2nc(N)nc(CN3CCN(C)CC3)n2)c1	-	-	-	-	-
COc1cc(-c2ccc3c(=O)c4ccccc4n(C)c3c2)cc(OC)c1OC	93	-	-	-	-
COC(=O)C(=Cc1ccc(OCc2ccc([N+](=O)[O-])cc2)c(OC)c1)C(=O)OC	.	-	-	-	-
NC(=O)c1nnsc1Sc1c(C(N)=O)nnn1-c1cccc(N)c1	.	-	-	-	-
Cc1cc(/C=C2\SC(=S)NC2=O)c(C)n1-c1ccc(O)cc1	-	-	-	-	100
CSc1ccccc1OC1CCN(Cc2ccccc2)CC1	-	-	-	-	-
O=[N+]([O-])c1ccc(Nc2ccccc2)c2nonc12	-	-	-	-	-
CN1CCC=C(C(=O)N2c3ccccc3Sc3ccc(Cl)cc32)C1	-	-	.	-	-
COc1ccc(NC(=S)NC(=O)c2cncc(Br)c2)cc1	-	-	-	-	-
N#Cc1ccc(C(=O)Nc2cc(C3CC3)nn2-c2ccccc2)cc1	-	-	-	-	-
CC(Oc1ccc(Cl)cc1Cl)C(=O)Nc1ccc2oc(-c3ccncc3)nc2c1 (stereo not given)	-	-	-	-	51
O=[N+]([O-])c1cccc(-n2nnnc2CNCc2ccccc2)c1	-	-	-	-	-
O=S(=O)(N[C@H]1C[C@@H](NS(=O)(=O)OCC(Cl)(Cl)Cl)C2CCCCC21)OCC(Cl)(Cl)Cl (stereo not given in full)	76	-	-	-	93
CC(=O)Nc1ccc2c(c1)OCCO2	-	-	-	-	-
COc1cc(C)c(NC(=S)NCCCN2CCOCC2)cc1OC	-	-	-	-	-
O=C(Nc1ccc(Cl)c(-c2nc3ccccc3[nH]2)c1)c1ccc2c(c1)OCO2	-	-	-	-	-
CC(Oc1ccc(Cl)cc1Cl)c1nc(-c2ccc(NC(=O)c3cccnc3)cc2)no1 (stereo not given)	-	-	101	-	-
COC(=O)c1cc(-c2cccc(OC)c2)c2c(=O)[nH]c(=O)n(C)c2n1	-	-	-	-	62
NS(=O)(=O)c1ccc(Cl)cc1[N+](=O)[O-]	-	-	-	-	-
SMILES	CSC inhib	PP5 inh	Beta apoptosis	PP1 inh	SKKanGAS inh
OCCN1CCN(C2Cc3cc(Cl)ccc3Sc3ccc(Cl)cc32)CC1 (stereo not given) (tested in a mixture with another compound)	.	-	101	15	-
O=[N+]([O-])c1ccc(/C=N/Nc2nc(-c3ccccc3)c3cc(Br)ccc3n2)o1	-	-	-	-	95
CCCCCCC[N+](CC)(CC)CCCCc1ccc(Cl)cc1	-	-	114	-	.
COc1cc(/C=C/c2ccc3cccc(O)c3n2)cc(OC)c1OC	-	-	-	-	96
CCOC(=O)c1nn(-c2cccc(Cl)c2)c2nc(Nc3ccccc3)cc(=O)n12	-	-	-	-	-
CC(=O)C1=NN(c2ccccc2)C(c2ccc3c(c2)OCO3)N1c1ccccc1 (stereo not given)	-	-	-	-	-
CN(c1ccccc1C(=O)N1CCN(Cc2ccc3c(c2)OCO3)CC1)S(C)(=O)=O	-	-	-	-	-
COc1ccccc1NC(=O)CCNS(=O)(=O)c1ccc2c(c1)CCN2C(C)=O	-	-	-	-	-
Cc1c(C(=O)N2CCN(Cc3ccccc3)CC2)sc2ncnc(N3CCOCC3)c12	-	-	-	-	-
Fc1ccc(-n2cc(-c3ccccc3)c3c(=S)nc[nH]c32)cc1	-	-	-	-	65.5
O=C(Nc1ccccc1)OC1CCC2CC1CCC2OC(=O)Nc1ccccc1 (stereo not given)	-	-	-	-	52
O=S(=O)(Nc1cccc(-c2ccc(N3CCCCCC3)nn2)c1)c1ccc(F)cc1	-	-	-	-	-
COc1ccc(NC(=O)CCNC(=O)c2ccco2)c(OC)c1	-	-	-	-	-
COc1ccc(-c2sc3ccccc3c2C#CCO)cc1	-	-	-	-	-
